The values below come from PubChem BioAssay (NCI).

This is part of a sample that, as a whole, favours compounds with a hit. Of some 83,000 tested, about 20% had one in any assay.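 In brief: 96-well plates, 48 h treatment, single concentration, percent growth endpoint.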 Values without a mark were called inactive. The source made the active and inactive calls.

The subject of this assay is SK-MEL-28 melanoma. The experiment in a line: NCI-60 one-dose screen, 48 h (100 = growth as untreated, 0 = no growth, -100 = all killed). Conditions: 10 µM unless noted. Here is the method:
Growth inhibition of the SK-MEL-28 human tumor cell line is measured as a screen for anti-cancer activity. Cells are grown in 96 well plates and exposed to the test compound for 48 hours. Compounds are tested at a single concentration, which is 10^-5 M for most compounds. The reported endpoint is percent growth (GI% or GIPRCNT), where numbers from 0 - 100% represent growth inhibition, and numbers from -100% - 0 represent cell death. For example, a value of 40 represents 60% growth inhibition. A value of 0 means no net growth occurred over the course of the experiment. A value of -40 indicates 40% of cells at the beginning of the experiment died by the end of the experiment. A value of -100 means all cells are dead at the end of the experiment.
NCI-60 Human Tumor Cell Lines Screen was performed using the standard one-dose NCI protocol, which is described in more detail at https://dtp.cancer.gov/discovery_development/nci-60/default.htm.
Compounds with GIPRCNT values below 10 were considered active. Activity score was based on GIPRCNT using the following formula: […]
Score is 0 for GIPRCNT values of 100 or above, 50 for GIPRCNT values of 0, and 100 for GIPRCNT values of -100.
Regarding `COc1cc(-c2nc3c(c(C)nc4c3nnn4-c3ccccc3)c(=O)o2)cc(OC)c1OC`, the growth was 101%.

As to `O=C(/C(Br)=C/c1ccccc1)c1ccccc1`, the growth is 42.8%.

Turning to `Cn1c2c(cc(S(=O)(=O)c3ccccc3)c1=O)CCc1c-2cnn1-c1ccc(Cl)cc1`, the growth is -36.7% (active).

Turning to `COc1ccc(NC(=O)/C=C(C)/C=C/C=C(C)/C=C/C2=C(C)CCCC2(C)C)cc1`, the growth was 105%.

For the compound `COc1cc2c(c(OC)c1OC)C(=O)CC(c1cccc(C(=O)Nc3cccc(Br)c3)c1)O2` (stereo not given), the growth is 91.9%.

`CC[C@H](Nc1ncnc2nc[nH]c12)c1nc2cccc(NCc3ccc(C(=O)NO)o3)c2c(=O)n1-c1ccccc1`: the growth is 100%.

In the case of `COc1cc2c(cc1OC)C(Cc1cc(OC)c(OC)cc1[N+](=O)[O-])=NCC2`, the growth is 92.7%.

As to `CCCCCSc1ccc2nc(NC(=O)OCCC)sc2c1`, the growth is 70.9%.

For `COc1ccc(-c2nc(SCC(C)C)nc(Nc3ccccc3)c2C#N)cc1`, the growth was 112%.

With `COc1nc(OC)nc(-c2cc(-c3cc(OC)c(OC)c(OC)c3)no2)n1`, the growth is 115%.

Take `COc1ccc2c(N)ncc(C#Cc3cc(C(=O)Nc4ccc(CN5CCN(C)CC5)c(C(F)(F)F)c4)cnc3C)c2c1`: the growth is -80.2% (active).

In the case of `CC1=NN(c2cccc(Cl)c2)C(=O)/C1=C\c1cn(-c2nc(N3CCOCC3)nc(N3CCOCC3)n2)c2ccccc12`, the growth is 116%.

For `COC(=O)C(N)CC(C)C` (stereo not given), the growth was 108%.

In the case of `COc1ccc(/C=C2\CCCC3=C2N=C2SC=NN2C3c2ccc(OC)c(OC)c2)cc1OC` (stereo not given), the growth is 66%.

`O=c1c2c(c3ccccc3n1-c1ccccc1)NC(=S)NC2c1ccccc1` (stereo not given): the growth was 116%.

On to `CSCc1ncc(-c2ccc(C(F)(F)F)cc2)c(NC2CCCCCC2)n1`, for which the growth is 95.6% [25 µM].

With `COC(=O)c1c[n+]([O-])ccc1OC`, the growth was 91.4%.

`O=C1CCNC1`: the growth was 102%.

For the compound `O=C(Nc1cccc(Cn2c(=O)[nH]c3ccc(Oc4ncccn4)cc3c2=O)c1)c1ccc(Cl)cc1`, the growth was 69.3%.

For the compound `CCCCCCC(=O)C(C)C`, the growth was 113%.

Regarding `N#CCCCCCCCCCCC#N`, the growth was 111%.

As for `COc1cc2ncnc(-n3ncc4cc(NC(=O)Nc5ccc(Cl)c(C)c5)ccc43)c2cc1OC`, the growth is 80.5%.

In the case of `CCCCCCC(C(=O)OCC)(C(=O)OCC)C1CCCCCC1`, the growth is 106%.

Turning to `CCCCCCCCC(=O)Nc1ccc(O)cc1`, the growth was 99.7%.

Regarding `CC(=O)N1CCN(CCNC(=O)n2cc(-c3ccncc3)c(-c3ccc(O)c(Cl)c3)n2)CC1`, the growth is 85.5%.

As for `COC(=O)CC(=O)C(=O)OC`, the growth was 111%.

For `NC(=O)c1c(Nc2ccccc2)nn2cc(-c3nc4ccccc4s3)c(N)nc12`, the growth is 113%.

As for `CC[C@H](Nc1ncnc2nc[nH]c12)c1nc2cccc(NCc3ccc(C(=O)NO)nc3)c2c(=O)n1-c1ccccc1`, the growth is 57.6%.

Turning to `COC(=O)/C(Br)=C/c1c[nH]c2ccc(Br)cc12`, the growth is 105%.

As for `O=C(N/N=C/c1coc2ccccc2c1=O)c1cc2oc(-c3ccccc3)cc2[nH]1`, the growth was 91.9%.

For `O=C(Nc1ccc(-n2cc(-c3ccncc3)c(-c3ccc(Cl)c(O)c3)n2)cc1)c1cc(C(F)(F)F)cc(C(F)(F)F)c1`, the growth was 45.9%.

For the compound `CCCCCCCCc1ccc(OCCOCC[N+](C)(C)CC)cc1` (tested in a mixture with another compound), the growth was 16%.

For `Cc1ccc(C(=O)Nc2ccc(CN3CCN(C)CC3)c(C(F)(F)F)c2)cc1C#Cc1cnc(N)c2ccc(F)cc12`, the growth is -96.2% (active).

With `COc1cc(CCNc2cnc3cc(N)cc(N)c3n2)cc(OC)c1`, the growth was 61%.

`COc1ccccc1Cn1cc2c(c1)-c1oncc1CC2`: the growth was 55.3%.

`COc1ccc(-c2nnc(SCC(=O)Nc3ccc(C(=O)/C=C/c4cc(OC)c(OC)c(OC)c4)cc3)n2-c2ccccc2)cc1OC`: the growth is 18.3% [100 µM].

As to `Cc1ccc(S(=O)(=O)Nc2cccc(Cn3c(=O)[nH]c4ccc(Oc5ncccn5)cc4c3=O)c2)cc1`, the growth was 66.7%.

For the compound `CCOC(=O)c1ccc2n1CCCc1cnc(NC(C)=O)nc1-2`, the growth is 99.2%.

In the case of `C=C(C)C(C(=O)OCC)(C(=O)OCC)C(C)C`, the growth is 97%.

Turning to `CCOC(=O)c1c(C)oc2ncnc(Nc3ccc(NC(=O)Nc4ccc(CC)cc4)cc3)c12`, the growth is 105%.
